Laboratory results published in the supplement of paper PMC6805474.

system: Schistosoma mansoni schistosomula (Liberian); assay: drug effect (1 - score/DMSO control score) (fraction); higher = more antischistosomal effect, active = 0.5 or more; extreme values may be limits of the assay; conditions: 48 h; 10 µM
How it was run: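 Liberian-strain Schistosoma mansoni schistosomula, mechanically transformed from cercariae and pre-incubated at least 12 h, were exposed in duplicate (50 per well, flat-bottom 96-well plates) to 10 µM compound in Medium 199 with 5% FCS at 37 °C, 5% CO2, with 0.1% DMSO control wells. Wells were scored visually (10×) at 24, 48 and 72 h on a quarter-point scale from 3 (normal) to 0 (dead). Drug effect was derived from the mean test-well score relative to the mean DMSO-control score. Negative values were set to zero, and plates were valid only if control wells averaged at least 2.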

| SMILES | drug effect |
| --- | --- |
| Cc1cnc(N2CCN[C@@H](Cc3ccccc3)C2)nc1Oc1ccc(-n2ccnc2)cc1 | 0.556 (active) |
| CCCNC(=O)N1CCC2(CC1)CC(=O)c1cc(C)ccc1O2 | 0.15 (inactive) |
| COc1ccc2nc(C)cc(OCC(=O)Nc3ccccc3OC)c2c1 | 0.278 (inactive) |
| COc1cc(NC(=O)Cc2nn(C)c(=O)c3ccccc23)ccc1Cl | 0.111 (inactive) |
| O=C(Nc1cccnc1)c1c(O)c2cccc3c2n(c1=O)CC3 | 0.2 (inactive) |
| OCc1ccc(-c2cncc(Nc3cccc(Cl)c3)c2)cc1 | 0.0811 (inactive) |
| CC(=O)N(CCN(C(=O)c1ccc(F)cc1)c1ccccc1)c1ccccc1 | 0.027 (inactive) |
| CCCCc1ccc(NC(=O)Nc2ccc(O[C@H]3CCCC[C@@H]3N(C)c3ccccc3)c(F)c2)cc1 | 0.312 (inactive) |
| CCc1c(C)nc(-n2nc(C)cc2NC(=O)c2ccccc2SC)[nH]c1=O | 0.95 (active) |
| CC(C)(C)C(=O)N(CCCCCCN1C[C@H](O)[C@@H](O)[C@H](O)[C@H]1CO)C1CCCCCC1 | 0.556 (active) |
| O=C(NC1CC1)c1ccc(N2CCC(Cc3ccccc3)CC2)nc1 | 0.0811 (inactive) |
| Cc1cc(O)nc(-n2nc(C)cc2C)n1 | 0.243 (inactive) |
| CCc1ccccc1-n1c(C)cn2c3c(=O)n(C(C(=O)OC)C(C)C)c(=O)n(C)c3nc12 (centres undefined) | 0.405 (inactive) |
| COc1ccc(N(CCc2cccc(C)n2)C(=O)C2CCCCC2)cc1 | 0.2 (inactive) |
| CCc1cc(=O)n(C)c(SC(C)C(=O)Nc2ccc(F)cc2)n1 (centres undefined) | 0.111 (inactive) |
| CO[C@@H](C(=O)N1Cc2[nH]nc(NC(=O)c3ccc(N4CCN(C)CC4)cc3)c2C1)c1ccccc1 | 0.243 (inactive) |
| CN1CCCN(C(c2ccccc2)c2ccc(Cl)cc2)CC1 (centres undefined) | 0.05 (inactive) |
| Cc1cc(Cl)ccc1NC(=O)CCc1ccc(S(=O)(=O)NCC(C)C)cc1 | 0.278 (inactive) |
| O=C(Nc1ccc(N2CCNCC2)nc1)c1oc(-c2ccccc2)nc1C(F)(F)F | 0.389 (inactive) |
| Cc1cccc(Cn2ccc(NC(=O)c3ccc4c(c3)OCO4)n2)c1 | 0.125 (inactive) |
| CS(=O)(=O)c1ccccc1C(=O)N(Cc1ccccc1)c1ccccc1 | 0.4 (inactive) |
| COC(=O)c1c(NC(=O)c2cc3ccccc3oc2=O)sc2c1CCN(Cc1ccccc1)C2 | 0.222 (inactive) |
| Cc1ccccc1CN1CCC(O)(c2ccc(Cl)c(C(F)(F)F)c2)CC1 | 0.0556 (inactive) |
| c1ccc(Oc2ccc(-c3cc(N4CCNCC4)[nH]n3)cc2)cc1 | 0.15 (inactive) |
